SMILES strings stand for the structures. Inconclusive results are not listed. Calls of active or inactive are those of the source. How the source made its calls: active means hit-call score of the fitted dose curve at least 0.9, where 1 is the maximum; inconclusive means response in the unintended direction; inactive means score below 0.9.

This test is described as follows: Tanguay_ZF_120hpf_SOMI_legacy: (Legacy) Oregon State University Tanguay Lab 120 Hour Post-fertilization zebrafish Assay for Somite Malformation (AID 2283647). Here is the method:
Tanguay_ZF_120hpf_legacy is a whole embryo, multiplexed endpoint assay using zebrafish larvae exposed for 120 hours post fertilization on a 96-well plate.Tanguay_ZF_120hpf_SOMI_legacy is one of one assay component(s) measured or calculated from the Tanguay_ZF_120hpf_legacy assay. It is designed to make measurements of zebrafish development as detected with brightfield microscopy of developing zebrafish embryos.Data from the assay component Tanguay_ZF_120hpf_SOMI_legacy was analyzed into 1 assay endpoints. This assay endpoint, Tanguay_ZF_120hpf_SOMI_legacy, was analyzed in the positive analysis fitting direction relative to DMSO as the negative control and baseline of activity. Using a type of morphology reporter, gain-of-signal activity can be used to understand changes in developmentals as they relate to the whole embryo. To generalize the intended target to other relatable targets, this assay endpoint is annotated to the zebrafish development intended target family, where the subfamily is somitogenesis.
Zebrafish husbandry: Tropical 5D wild-type adult zebrafish were housed in at an approximate density of 1000 per 100 gallon tank at the Sinnhuber Aquatic Research Laboratory, Oregon State University, Corvallis, OR. Each tank was kept at standard laboratory conditions of 28C on a 14-h light/10-h dark photoperiod in fish water consisting of reverse osmosis water supplemented with a commercially available salt (Instant Ocean). Spawning funnels were placed into the tanks the night prior, and embryos were collected and staged. To increase bioavailability, the chorion was enzymatically removed using pronase (63.6mg/ml, >/= 3.5U/mg, Sigma-Aldrich: P5147) at 4 hours post fertilization (hpf) using a custom automated dechorionator.Chemical exposures: Six hpf dechorionated embryos were placed 1 embryo per well in a 96-well plate prefilled with 90 ul of EM using automated embryo placement systems (AEPS). Ten microliters of each row of dilution plate 2 was added to 2 exposure plates. The final DMSO concentration used was 0.64% (vol/vol). Thirty-two embryos were also exposed to 5uM trimethyltin chloride (positive control). Plates were sealed to prevent evaporation and foil covered to reduce light exposure and kept in a 28C incubator. Embryos were statically exposed until 120 hpf. At 24 hpf, embryos were assessed for photomotor response using a custom photomotor response analysis tool (PRAT) and for developmental toxicity endpoints (MO24: mortality at 24 hpf, DP: developmental progression, SM: spontaneous movement, and NC: notochord distortion). At 120 hpf, locomotor activity was measured using Viewpoint Zebralab and assessed for 18 endpoints. Zebrafish acquisition and analysis program (ZAAP), a custom program designed to inventory, acquire, and manage zebrafish data, was used to collect developmental endpoints as either present or absent (i.e., binary responses were recorded). If mortality occurred for an embryo (at either 24 or 120 hpf), the non-mortality endpoints were not measured.
With `ClC1(Cl)C2(Cl)C3(Cl)C4(Cl)C(Cl)(Cl)C5(Cl)C3(Cl)C1(Cl)C5(Cl)C24Cl` (configuration not stated), the call was inactive. With `NC(=O)O`, the result was inactive. For the compound `COc1cc(-c2ccc(N)c(OC)c2)ccc1N`, the call was inactive. `CC12CC1(C)C(=O)N(c1cc(Cl)cc(Cl)c1)C2=O` (configuration not stated): the outcome was inactive. Turning to `C=CC(=O)OCCCCCC(C)C`, the compound was classed as inactive.

Turning to `O=C(O)C(Cl)(Cl)Cl`, the compound was called inactive. In the case of `CCC(C)(C)c1ccc(O)c(C(C)(C)CC)c1` it was “inactive”. With `O=C(Nc1ccc2[nH]ccc2c1)c1cc2cc(F)ccc2n1Cc1cccc(F)c1`, the compound was called inactive.

As to `C[C@]12CCC(=O)C[C@@H]1CC[C@@H]1[C@@H]2CC[C@]2(C)[C@@H](O)CC[C@@H]12`, the compound was called inactive. In the case of `Cc1ccccc1N`, the outcome was inactive. Consider `CCOP(=S)(OCC)Oc1nc(Cl)c(Cl)cc1Cl`, for which the outcome was inactive. As for `C[C@@H]1C[C@@H]([C@H](O)CC2CC(=O)NC(=O)C2)C(=O)[C@@H](C)C1`, the result was inactive. In the case of `CCCCCCCCc1ccc(O)cc1` it was “inactive”. For `CCN1CCC2(CC1)COc1cc3c(cc12)N(C(=O)c1ccc(-c2ccc(-c4nnc(C)o4)cc2C)cc1)CC3` the value was “inactive”; for `O=C(O)C(F)(F)C(F)(F)C(F)(F)C(F)(F)C(F)(F)C(F)(F)C(F)(F)C(F)(F)C(F)(F)C(F)(F)F`, “inactive”. For `CN(C)N=O` the value was “inactive”; for `ClCC(Cl)CCl`, “inactive”.

Regarding `CC(C)(C)CC(C)(C)c1ccc(O)cc1`, the compound was called inactive. Consider `Oc1cccc2cccnc12`, for which the outcome was inactive. In the case of `CCOP(=S)(OCC)SCSP(=S)(OCC)OCC` it was “inactive”; in that of `CCC(=O)C(CC(C)N(C)C)(c1ccccc1)c1ccccc1` (configuration not stated), “inactive”; in that of `CC(C)(OO)c1ccccc1`, “inactive”. Take `O=C1C2(Cl)C3(Cl)C4(Cl)C(Cl)(Cl)C5(Cl)C3(Cl)C1(Cl)C5(Cl)C24Cl` (configuration not stated): the outcome was inactive. In the case of `O=c1[nH]c(=O)[nH]c(=O)[nH]1` it was “inactive”; in that of `C=C(C)C(=O)[O][Sn]([CH2]CCC)([CH2]CCC)[CH2]CCC`, “inactive”. For the compound `CC(=O)[O][Hg][c]1ccccc1`, the outcome was inactive. Regarding `CC(C)(C)c1cc(O)ccc1O`, the compound was classed as inactive.

For the origin of these results see PubChem BioAssay (EPA / NIEHS).
